The full ranking holds about 33,000 sequences; the median of “E-score (-0.5 to 0.5)” is about -0.041, and the highest 2% start at about 0.37. The sample holds the highest values, similar sequences and a random draw of the others, so the mix is not that of the screen.
target: T1, Ecm22 (UniProt Q05958); experiment: PBM E-score (8-mer binding enrichment) (E-score (-0.5 to 0.5)); higher = stronger / more preferred TF binding; conditions: protein concentration: 200 nM; construct: GST-full length
T1 sequence: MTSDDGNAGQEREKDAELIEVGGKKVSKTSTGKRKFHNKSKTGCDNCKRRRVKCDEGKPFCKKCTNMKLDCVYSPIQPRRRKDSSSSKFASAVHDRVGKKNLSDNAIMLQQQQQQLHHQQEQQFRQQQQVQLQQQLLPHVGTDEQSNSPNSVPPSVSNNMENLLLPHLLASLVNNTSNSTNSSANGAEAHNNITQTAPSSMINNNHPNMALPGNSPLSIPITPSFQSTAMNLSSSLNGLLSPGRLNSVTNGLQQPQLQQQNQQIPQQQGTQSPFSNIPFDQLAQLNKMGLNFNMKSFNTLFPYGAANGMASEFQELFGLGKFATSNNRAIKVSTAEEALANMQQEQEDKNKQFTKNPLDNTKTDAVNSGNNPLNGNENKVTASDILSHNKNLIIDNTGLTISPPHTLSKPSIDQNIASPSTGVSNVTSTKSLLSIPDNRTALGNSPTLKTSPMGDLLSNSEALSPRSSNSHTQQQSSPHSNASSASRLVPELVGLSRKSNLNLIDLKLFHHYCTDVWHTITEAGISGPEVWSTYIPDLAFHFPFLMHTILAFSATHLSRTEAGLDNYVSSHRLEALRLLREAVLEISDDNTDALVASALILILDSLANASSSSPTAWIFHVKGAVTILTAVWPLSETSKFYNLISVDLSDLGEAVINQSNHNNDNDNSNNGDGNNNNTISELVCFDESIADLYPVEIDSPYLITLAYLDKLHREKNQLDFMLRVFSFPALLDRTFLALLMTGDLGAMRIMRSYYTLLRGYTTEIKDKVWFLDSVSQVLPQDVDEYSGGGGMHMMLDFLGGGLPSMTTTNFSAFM
Method: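 Universal 'all 10-mer' protein binding microarrays (Agilent AMADID 015681) probed with GST-tagged S. cerevisiae TFs (full-length or DBD) made by in vitro transcription/translation (PURExpress), about 100-200 nM. Bound TF was detected with fluorescent anti-GST. Each ungapped 8-mer (which stands for itself and its reverse complement) is scored by the PBM enrichment score (E-score), a modified Wilcoxon-Mann-Whitney statistic from -0.5 to +0.5, computed with the Universal PBM Analysis Suite. Scale: above 0.35 generally sequence-specific binding.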

Sequence	PBM E-score
TCGATCAA	0.0228
TGCACGAA	0.109
TAGATAAA	0.057
ACGAGGTG	0.397
CCCGAAGA	0.0524
CGGTATAG	0.0179
AACGACAC	0.421
ACATGCCC	-0.0896
CATGTACG	0.399
CGTAAAGA	0.389
GTATAAAA	0.335
AGGCTTGC	-0.219
ATTAAACG	0.449
CGTATACG	0.489
ATCGCTTA	0.327
ATCCTACC	-0.186
CACCCGCG	-0.0941
AAAATACC	0.0602
TCTACGAA	0.312
TTAATAAA	0.169
AGAACGTG	-0.0515
TCTCTTCA	-0.0952
GCGACGTA	0.265
CAACGAGA	0.378
GTTACGGA	0.233

Sequence	PBM E-score
GGGAACCC	0.0178
CGTATACC	0.469
AGTATATC	0.122
ACCGAGCC	0.245
TGTATCAA	-0.0485
GTTACGAA	0.404
ACACGATG	0.17
AAACGGCG	0.391
AAGCTCGC	0.297
GACGAATA	0.0261
CACCGGAC	0.112
ACACGGCG	-0.0862
AAGGGCCC	-0.0372
ACGCCAGG	0.0457
AGTACAAA	0.0199
CAGGCTTA	-0.245
ACTCGCTC	0.354
GCCTGCGC	-0.272
AGTACGCA	-0.0459
TAGTCCAA	-0.157
ATGGTACA	-0.122
CTGAAGTA	-0.134
AGTCGTGA	0.0257
GGCAGGGA	-0.148
CTTCCGTA	0.319

Sequence	PBM E-score
TGCGTAAA	0.228
CTGTACGA	0.48
ACGAGAGA	0.353
GTAAACAA	0.279
CGTTAAGC	0.4
AGCCTTAC	-0.108
ACCTCGTA	0.463
ATTCGTAA	0.405
CGGACGTA	0.205
ATCGACAG	0.00794
ATCATACC	0.00527
AAAGACGC	-0.118
AATATCTA	-0.0604
AATACGAT	0.384
ACGACGCT	0.38
CTGGCTCC	-0.202
CGCAGTAC	0.174
AAGTCGTA	0.433
CAAAAGGG	-0.181
ACATCTAT	0.0869
TGTAAACA	-0.0145
ACTGGGGC	-0.276
TCGAGCGA	0.0676
CACTCTCG	0.174
AGGACCCT	-0.235

Sequence	PBM E-score
GACGACAA	0.155
AAGGACGT	0.0897
TGAATTAA	0.099
CGATATGC	0.188
GCTACGGA	0.232
GAGGGATC	-0.0216
ACGGCGAT	0.377
TAGAGCCA	-0.288
CTGTCGTC	0.161
AAAGATTG	-0.286
ATTTTACG	0.392
AGATACGG	0.28
AGGAATAT	0.06
GGTATGAC	-0.125
CCGACCGA	0.203
AAACGATA	0.435
CGTATTTA	0.369
CAGCCGGC	0.0272
AGTTTATA	0.15
GACCTGAC	-0.172
AACGACCG	0.407
CCGACGGA	0.0916
GTCCCCCA	-0.157
AAATAGCT	-0.0997
ATCGTTCC	0.478

Sequence	PBM E-score
GGAGTAAA	0.0078
CGGAAACG	0.269
GGGTATAC	0.15
CCAGCGAC	-0.231
CTCGTTCA	0.47
ACGAGCGG	0.386
TCGACAAA	0.178
CTGAAGAC	0.056
GTTTACGA	0.46
GGTTTAAC	0.0725
CATCAGCC	-0.121
AAGATACA	-0.046
AGCCAATG	-0.141
AGTAAACG	0.427
AAACGCTG	0.0348
ATAGGAGC	-0.162
CACACATC	-0.226
TCCGAGAA	0.265
AGCAACGG	0.203
GAGTCACA	0.0764
AAGTACCG	0.152
TGGACCAA	-0.206
CGCTCACC	0.112
CTCGTTGC	0.445
CCCTGGAC	-0.193

Sequence	PBM E-score
CGCCCAGA	-0.104
ACAAACGC	0.174
ACCAGAAG	-0.0736
TCCGTAAA	0.332
AACGAGCA	0.46
ATGAACGA	0.453
ATCGTAAT	0.263
GACGATAA	0.0921
AAGTAGCA	-0.137
CGCGGAGC	0.116
CATTTACC	-0.0682
CCGATACG	0.326
ACGCAACG	0.308
CCCATTAC	-0.101
AACGACTA	0.372
AACCGCGC	-0.0112
AGTATATA	0.341
TTAGGGAA	-0.0515
AGGAGCCG	-0.0656
ATACGAAT	0.45
ACGAACCG	0.368
AGAGGGAC	-0.0884
AGAGTACG	0.257
CGTATGTC	0.342
ACATTTGA	-0.158

Sequence	PBM E-score
CATAACAC	0.0539
ACTGGCAT	-0.182
GGCCGTAA	0.244
AACGACTG	0.393
CCGAACCG	0.12
CGTTTAGC	0.464
ACGAGAGT	0.328
AAGAACCC	-0.0304
GACGAGAA	0.138
GTACGGAA	0.4
CCTTCCCG	-0.043
CGTTACGC	0.256
GCGTATAA	0.394
AGGTGAAC	0.0634
AGGGAACC	0.00984
CGTACGGA	0.373
GTTGAAAC	0.0017
ATATCAAG	0.0598
AGAGACAT	-0.195
TACGTACA	0.328
ACGGCGAG	0.214
ATGGTTAG	-0.0935
CCACGTTA	0.0599

— the supplement of paper PMC3334620
